Out of some 310,000 compounds screened, about 2,200 (0.71%) showed an effect of 50% or more. Effects have a minus sign here. Only a selection was taken, and strong results are over-represented in it overall.
biological target: human ether-à-go-go-related gene (hERG) potassium channel (human, UniProt Q12809); assay: primary screen, population patch clamp on CHO cells stably expressing hERG; higher = less effect of the substance
Sequence (Q12809 whole entry, looked up): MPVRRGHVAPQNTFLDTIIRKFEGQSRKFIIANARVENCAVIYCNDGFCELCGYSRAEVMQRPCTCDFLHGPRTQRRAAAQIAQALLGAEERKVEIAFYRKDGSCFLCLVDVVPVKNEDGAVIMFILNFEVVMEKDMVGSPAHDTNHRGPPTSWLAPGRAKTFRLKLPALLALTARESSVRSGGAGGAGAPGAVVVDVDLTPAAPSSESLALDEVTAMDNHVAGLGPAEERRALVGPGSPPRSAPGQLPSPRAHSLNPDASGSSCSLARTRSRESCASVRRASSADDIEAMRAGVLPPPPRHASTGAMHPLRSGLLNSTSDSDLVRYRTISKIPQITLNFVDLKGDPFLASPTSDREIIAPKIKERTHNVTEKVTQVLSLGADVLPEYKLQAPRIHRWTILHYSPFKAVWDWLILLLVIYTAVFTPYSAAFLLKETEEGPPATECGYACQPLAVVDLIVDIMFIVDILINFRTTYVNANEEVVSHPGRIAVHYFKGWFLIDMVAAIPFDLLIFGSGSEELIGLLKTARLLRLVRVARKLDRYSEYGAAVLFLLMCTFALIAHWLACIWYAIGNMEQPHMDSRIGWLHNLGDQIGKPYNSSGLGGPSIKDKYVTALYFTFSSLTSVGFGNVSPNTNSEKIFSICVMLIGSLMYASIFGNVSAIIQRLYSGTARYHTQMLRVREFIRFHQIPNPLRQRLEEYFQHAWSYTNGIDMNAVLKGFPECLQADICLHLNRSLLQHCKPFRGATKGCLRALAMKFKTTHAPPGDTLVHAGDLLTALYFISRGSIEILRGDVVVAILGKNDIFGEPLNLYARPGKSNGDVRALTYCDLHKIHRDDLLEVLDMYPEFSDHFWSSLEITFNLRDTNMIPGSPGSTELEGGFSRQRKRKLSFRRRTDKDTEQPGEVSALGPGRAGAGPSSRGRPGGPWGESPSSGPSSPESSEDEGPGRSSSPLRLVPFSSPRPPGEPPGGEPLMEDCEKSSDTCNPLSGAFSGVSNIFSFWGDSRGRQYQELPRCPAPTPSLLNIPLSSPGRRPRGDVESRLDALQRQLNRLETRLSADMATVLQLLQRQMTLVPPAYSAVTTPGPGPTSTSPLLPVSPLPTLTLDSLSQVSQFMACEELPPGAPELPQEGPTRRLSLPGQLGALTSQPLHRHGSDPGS

Row | SMILES | hERG current change (%, negative = inhibition) at 1uM
1 | CCn1c(CN2CCN(Cc3ccc(C)cc3)C(CCO)C2)nc2ccccc21 (centres unmarked) | -50.5%
2 | CC(=O)Nc1ccc(-n2c(C)ccc2C)cc1 | 12.9%
3 | Cl.O=C(O)CN1C2=NCCCN2c2ccccc21 | 15.8%
4 | Cc1nonc1NC(=O)CSc1nnc(-c2ccoc2C)n1C | 9.71%
5 | O=C(COC(=O)c1cccs1)Nc1ccccc1Cl | 14.6%
6 | CC1=CC(=O)C=C(C)C1=NOc1ccc([N+](=O)[O-])cc1 | -11.7%
7 | CCN1CCN(c2ccc(S(=O)(=O)N3CCCCC3)cc2NC(=O)c2ccc([N+](=O)[O-])s2)CC1 | -13.8%
8 | CCOC(=O)CSc1nc(CC)nc2ccccc12 | 4.2%
9 | COc1cccc(CC2(CO)CCCN(Cc3cn[nH]c3-c3ccccc3)C2)c1 (centres unmarked) | -6.05%
10 | COc1cccc(CCc2nnc(CCC(=O)N3CCN(Cc4ccccn4)CC3)o2)c1 | 10.2%
11 | O=C(O)C(=O)O.O=C(c1ccccc1)c1ccc(OCCOCCN2CCN(Cc3ccccc3)CC2)cc1 | -82.8%
12 | Cc1ccc(Nc2nc(N)nc(CN3CCN(C)CC3)n2)cc1 | 4.62%
13 | COc1ccc(F)c(CN2CCC(CO)(Cc3cccc(C(F)(F)F)c3)CC2)c1 | -1.43%
14 | CN(C)CCCN(C(=O)COc1ccccc1)c1nc2c(Cl)cccc2s1.Cl | -45.5%
15 | O=C(O)C(=O)O.c1ccc(Cc2ccc(OCCCNC3CCCC3)cc2)cc1 | -3.05%
16 | COc1ccccc1NC(=S)N1CCN(C/C=C/c2ccccc2)CC1 | 7.29%
17 | CC(=O)c1ccc(N2CCN(CC(=O)Nc3ccccc3C(=O)NC3CC3)CC2)c(F)c1 | -5.91%
18 | O=C(NCCS(=O)(=O)N1CCN(c2ccccc2F)CC1)C1CC(=O)N(c2ccccc2)C1 (centres unmarked) | 11.6%
19 | COc1ccc(OCCN2CCN(C(=O)c3ccc(OC(F)F)c(OC)c3)CC2)cc1 | -62.6%
20 | COc1cccc(CC2(CO)CCCN(Cc3ccc(C)s3)C2)c1 (centres unmarked) | -10.6%
21 | Cn1c(=O)c2c(nc(SCCN3CCOCC3)n2Cc2ccccc2)n(C)c1=O | -5.7%
22 | COc1ccc(NS(=O)(=O)c2ccc(O)c(C(=O)OCC(=O)N3CC(C)OC(C)C3)c2)cc1 (centres unmarked) | 12.3%

Row | SMILES | hERG current change (%, negative = inhibition) at 1uM
23 | O=C(/C=C/Nc1ccc(F)cc1F)c1cccs1 | 18.4%
24 | Br.COC(=O)c1ccc(OCCN2C3=NCCN3c3ccccc32)cc1 | -56.5%
25 | Cc1ccc(S(=O)(=O)N2CCN(S(=O)(=O)c3ccc(C)cc3)C2c2ccccc2)cc1 | 3.23%
26 | CC(C)(C)c1ccc(CN2C(=O)c3ccccc3S2(=O)=O)cc1 | 15.7%
27 | O=C(Nc1ccccn1)c1cc2ccccc2o1 | 9.79%
28 | CCCc1[nH]n(-c2nc3ccccc3s2)c(=O)c1C=NCCCN(CC)CC | -57.6%
29 | CN(C)CCN(C(=O)C1=COCCO1)c1nc2ccc(Cl)cc2s1.Cl | -62.4%
30 | Cc1cc(C)c(S(=O)(=O)NCC2CCC(C(=O)NCCCN3CCC(C)CC3)CC2)c(C)c1 (centres unmarked) | -52.9%
31 | CC(=O)c1c(C)[nH]c(C(=O)OCC(=O)Nc2ccc(Cl)c(S(=O)(=O)N(C)C)c2)c1C | -2.69%
32 | CCN(C(=O)C1CC1)C1CCS(=O)(=O)C1 (centres unmarked) | 9.67%
33 | CCOc1ccc2nc(C)cc(Nc3ccc(N4CCOCC4)cc3)c2c1.Cl | -60.6%
34 | Cc1ccc(NC(=O)COc2ccc(S(=O)(=O)N3CCOCC3)cc2)cc1 | 13.6%
35 | CC(=O)c1ccc(NC(=O)Cc2ccsc2)cc1 | 14.1%
36 | O=C(CCc1ccccc1)Nc1cc2c3c(c1)CCC(=O)N3CCC2 | -1.85%
37 | CSc1ccccc1-n1nnnc1SCC(=O)Nc1ccccc1C | -9.11%
38 | O=C(CNC(=O)c1ccc(Oc2ccccc2)cc1)OC1CCCCC1=O (centres unmarked) | -58.8%
39 | c1ccc2c(c1)nnn2Cc1nnc2sc(-c3ccc4c(c3)OCCO4)nn12 | 9.84%
40 | CCOc1ccc(N(C(=O)c2cnsn2)C(C(=O)NC2CCCCC2)c2ccncc2)cc1 (centres unmarked) | -52.1%
41 | Cc1[nH]c(-c2ccc(F)cc2)cc1C(=O)N1CCN(c2ccccc2)CC1 | -29%
42 | CCn1cc(C(=O)NCc2ccco2)c2cc(OC)c(OC)cc2c1=O | -8.54%
43 | CCN(Cc1ccncc1)C(=O)c1cc(COc2ccc(C)c(C)c2)on1 | -5.56%
44 | Cc1ccc(CN2CCN(Cc3c(C)nn(C(C)C)c3C)CC2CCO)o1 (centres unmarked) | 10.6%
